Screens (PubChem BioAssay)
USP28 inh – human USP28 deubiquitinase inhibition. Q96RU2. purified USP28, Ub-rhodamine cleavage fluorescence, 30 min. inhibition, % at 25 µM. 47,000 compounds, 3% hits
USP17 inh – inhibitors of human USP17 deubiquitinase; A8MUK1; purified USP17, Ub-rhodamine cleavage fluorescence, 3 h; inhibition, % at 50 µM; 47,000 compounds, 6.5% hits; AID 1645855
Target sequence (A8MUK1 whole entry, looked up): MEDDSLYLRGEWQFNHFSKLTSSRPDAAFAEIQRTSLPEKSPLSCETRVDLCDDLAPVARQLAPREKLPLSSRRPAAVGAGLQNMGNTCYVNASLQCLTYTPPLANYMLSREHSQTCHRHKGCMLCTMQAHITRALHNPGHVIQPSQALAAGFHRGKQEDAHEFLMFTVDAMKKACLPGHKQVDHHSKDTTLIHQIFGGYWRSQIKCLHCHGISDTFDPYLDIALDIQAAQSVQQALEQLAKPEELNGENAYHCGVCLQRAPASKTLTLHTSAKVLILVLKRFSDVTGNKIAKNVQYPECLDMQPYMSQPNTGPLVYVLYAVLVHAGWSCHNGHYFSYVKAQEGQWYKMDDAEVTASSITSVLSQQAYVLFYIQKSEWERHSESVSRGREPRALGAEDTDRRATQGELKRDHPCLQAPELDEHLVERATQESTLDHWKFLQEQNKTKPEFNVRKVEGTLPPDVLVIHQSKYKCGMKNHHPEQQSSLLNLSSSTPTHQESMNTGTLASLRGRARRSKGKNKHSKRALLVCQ
USP30 block – human USP30 deubiquitinase inhibition; inhibition, % at 25 µM; AID 1645860; 47,000 compounds, 5.3% hits; Q70CQ3; purified USP30, Ub-rhodamine cleavage fluorescence
An asterisk follows results filed as active. An excerpt weighted towards active compounds, which were near 11% of everything screened. Rule as the data show it: active = inhibition above about 30%; inactive = the rest.

Screening CC1CC/C=C\C=C/CCC(O)CC(=O)C(C)C2CCC(C)C(O)(O2)C(O)C(=O)OC(C)CC/C=C\C=C/CCC(O)CC(=O)C(C)C2CCC(C)C(O)(O2)C(O)C(=O)O1 (stereo not given) returned USP28 inh -12, USP17 inh -3 and USP30 block -13.
CC(C)=CCCC1(C)C=Cc2c(O)c3c(c(CC=C(C)C)c2O1)OC12C(=CC4CC1C(C)(C)OC2(C/C=C(/C)C(=O)O)C4=O)C3=O (stereo not given) was read as USP28 inh 82*, USP17 inh 89* and USP30 block 71*.
C[C@@H]1O[C@@H](O[C@H]2CC[C@]3(C=O)[C@H]4CC[C@]5(C)[C@@H](c6ccc(=O)oc6)CC[C@]5(O)[C@@H]4CC[C@]3(O)C2)[C@H](O)[C@H](O)[C@H]1O[C@@H]1O[C@H](CO)[C@@H](O)[C@H](O)[C@H]1O was read as USP28 inh -7, USP17 inh -3 and USP30 block 8.
Cc1cc(C)nc(-n2nc(C)c3c2NC(=O)CSC3c2ccccc2F)n1 (stereo not given) was read as USP28 inh 2, USP17 inh 37* and USP30 block 87*.
`C[C@@H]1CC[C@@]2(OC1)O[C@H]1C[C@H]3[C@@H]4CC=C5C[C@@H](O[C@@H]6O[C@@H](CO)[C@@H](O[C@@H]7O[C@@H](C)[C@H](O[C@@H]8O[C@@H](C)[C@H](O)[C@H](O)[C@H]8O)[C@H](O)[C@H]7O)[C@H](O)[C@@H]6O[C@@H]6O[C@@H](C)[C@H](O)[C@H](O)[C@H]6O)CC[C@]5(C)[C@H]4CC[C@]3(C)[C@H]1[C@@H]2C` gave USP28 inh 38*, USP17 inh 55* and USP30 block 96*.
For O=C(Cc1cccs1)N1CCN(Cc2nnnn2-c2cccc(F)c2)CC1 the results were USP28 inh -10, USP17 inh -4 and USP30 block 0.
For Cn1c(=O)[nH]c2nncnc2c1=O the results were USP28 inh 1, USP17 inh 73* and USP30 block -15.
Cc1nn(Cc2ccccc2)c(C)c1C(=O)NCc1ccccc1 was read as USP28 inh 14, USP17 inh 12 and USP30 block 28.
`O=C1c2c(O)c(Cl)cc3c2[C@@]2(Oc4cc(Cl)c(O)c5c4[C@]3(O2)[C@@H]2O[C@@H]2C5=O)[C@@H]2O[C@H]12` gave USP28 inh 78*, USP17 inh 76* and USP30 block 6.
CC[C@@]1(O)C[C@H](OC2CC(N(C)C)C(OC3CC(O)C(OC4CCC(=O)C(C)O4)C(C)O3)C(C)O2)c2c(cc3c(c2O)C(=O)c2c(O)ccc(O)c2C3=O)[C@H]1C(=O)OC (stereo not given in full) was read as USP28 inh 13, USP17 inh 71* and USP30 block -13.
For COc1ccccc1C1SCC(=O)Nc2c1c(C)nn2-c1nc(C)cc(C)n1 (stereo not given) the results were USP28 inh -11, USP17 inh 0 and USP30 block 1.
CC(=O)O[C@H]1[C@]2(O)C[C@]34SS[C@](CO)(C(=O)N3[C@@H]2C[C@@]12O[C@@H](C)C(C)(C)C2=O)N(C)C4=O was read as USP28 inh -2, USP17 inh -33 and USP30 block 63*.
For CC1=C(O)C(=O)C=C2C1=CC=C1[C@@]2(C)CC[C@@]2(C)[C@@H]3C[C@](C)(C(=O)O)CC[C@]3(C)CC[C@]12C the results were USP28 inh 64*, USP17 inh 54* and USP30 block -58.
Screening CCc1nn2c(=O)cc(COC(=O)C(O)(c3ccccc3)c3ccccc3)nc2s1 returned USP28 inh 1 and USP30 block -64.
Screening Cc1cc(C(=O)COC(=O)C(O)(c2ccccc2)c2ccccc2)c(C)n1-c1ccccc1 returned USP28 inh -51, USP17 inh -13 and USP30 block -190.
For Cc1c(O)c(C(=O)O)c(O)c2c1[C@H](C)[C@@H](C)OC2 the results were USP28 inh -13, USP17 inh -20 and USP30 block -37.
For c1nc(NCC2CC2)nc2c1COCC21CCN(CC2CC2)C1 (stereo not given) the results were USP28 inh 4, USP17 inh 3 and USP30 block 17.
`Cc1cccc(C)c1-n1nnnc1C1(N)CCC(C)CC1` (stereo not given) gave USP28 inh 13, USP17 inh 21 and USP30 block 33*.
Screening O=C(Cc1cccs1)N1CCN(Cc2nnnn2-c2ccccc2)CC1 returned USP28 inh -10, USP17 inh -4 and USP30 block -10.
Screening c1cnc(NC[C@H]2OC[C@H]3CN(Cc4ccncc4)CC[C@H]32)nc1 returned USP28 inh -3 and USP30 block -16.
Screening O=C(NC[C@@H]1OC[C@H]2CN(Cc3nccs3)CC[C@H]21)c1ccno1 returned USP28 inh -17, USP17 inh -32 and USP30 block -37.
For CC[C@@]1([C@@H]2O[C@@H]([C@H]3O[C@@](O)(CO)[C@H](C)C[C@@H]3C)C[C@@H]2C)CC[C@H]([C@]2(C)CC[C@]3(C[C@H](O)[C@@H](C)[C@@H]([C@@H](C)[C@@H](O)[C@H](C)C(=O)O)O3)O2)O1 the results were USP28 inh -20, USP17 inh -77 and USP30 block -13.
Screening Cc1nn(Cc2ccccc2)c(C)c1C(=O)NC1CCCc2ccccc21 (stereo not given) returned USP28 inh -4, USP17 inh 0 and USP30 block 54*.
Screening NC1(c2nnnn2-c2ccccc2)CCCCC1 returned USP17 inh 7.
Screening CCCNC(=O)C1=NOC2(CCNC2)C1 (stereo not given) returned USP28 inh -11, USP17 inh -11 and USP30 block -15.
For O=C(COc1ccc([N+](=O)[O-])cc1)N1CCN(CCc2ccncc2)CC1 the results were USP28 inh -5, USP17 inh -17 and USP30 block 0.
`CCC(=O)CCCCC[C@@H]1NC(=O)[C@H]2CCCCN2C(=O)[C@H]([C@@H](C)CC)NC(=O)[C@H](Cc2cn(OC)c3ccccc23)NC1=O` gave USP28 inh 13, USP17 inh 36* and USP30 block 0.
Screening CN1C[C@@H]2C[C@H](NC(=O)c3cccnc3)CN2Cc2ccccc21 returned USP28 inh 1, USP17 inh -6 and USP30 block -27.
Screening CO[C@@H]1C[C@@H](C[C@H]2CC[C@H](C)[C@H]([C@@H](C)C(=O)O)O2)O[C@]2(O[C@](C)([C@H]3CC[C@@](C)([C@@H]4O[C@@H]([C@H]5O[C@@](O)(CO)[C@H](C)C[C@@H]5C)C[C@@H]4C)O3)C[C@H]2C)[C@@H]1C returned USP28 inh 20, USP17 inh 17 and USP30 block 34*.
`O=C(c1cc(-c2ccncc2)n(-c2ccccc2)n1)N1CCC2(CC1)OCCO2` gave USP28 inh -6, USP17 inh -4 and USP30 block 0.
For Cc1ccc(OCCCn2cc(C(=O)C(C)(C)C)c3ccccc32)cc1 the results were USP28 inh 1, USP17 inh 3 and USP30 block 0.
For CN(C(=O)c1ccco1)c1ccc(Cl)cc1C(=O)c1ccccc1 the results were USP28 inh 10, USP17 inh -1 and USP30 block 11.
